# This is part of a sample that, as a whole, favours compounds with a hit. Of some 83,000 tested, about 20% had one in any assay.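 Negative percent growth values reflect cell death: -40 means 40% of the cells present at the start died, and -100 means all died.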 Values without a mark were called inactive. Active and inactive are the calls of the source.
# Tested on: HT29 colon
# Test: NCI-60 one-dose screen, 48 h (100 = growth as untreated, 0 = no growth, -100 = all killed)
# Settings: 10 µM unless noted
# Protocol: Growth inhibition of the HT29 human tumor cell line is measured as a screen for anti-cancer activity. Cells are grown in 96 well plates and exposed to the test compound for 48 hours. Compounds are tested at a single concentration, which is 10^-5 M for most compounds. The reported endpoint is percent growth (GI% or GIPRCNT), where numbers from 0 - 100% represent growth inhibition, and numbers from -100% - 0 represent cell death. For example, a value of 40 represents 60% growth inhibition. A value of 0 means no net growth occurred over the course of the experiment. A value of -40 indicates 40% of cells at the beginning of the experiment died by the end of the experiment. A value of -100 means all cells are dead at the end of the experiment.
# NCI-60 Human Tumor Cell Lines Screen was performed using the standard one-dose NCI protocol, which is described in more detail at https://dtp.cancer.gov/discovery_development/nci-60/default.htm.
# Compounds with GIPRCNT values below 10 were considered active. Activity score was based on GIPRCNT using the following formula: […]
# Score is 0 for GIPRCNT values of 100 or above, 50 for GIPRCNT values of 0, and 100 for GIPRCNT values of -100.
row,Compound,growth
1,COc1ccc(C2CC(c3ccc4ccccc4c3)=NN2/C=C2\SC(=S)N(NC(=O)Cc3ccccc3Nc3c(Cl)cccc3Cl)C2=O)cc1 (stereo not given),32.3%
2,Cc1ccc2c(c1)C(=O)/C(=C/c1cccc(OCC(=O)c3ccc(Cl)cc3)c1)CS2,87.9%
3,CN1CCN(c2ccc(Nc3c4ccccc4nc4ccccc34)cc2)CC1,103%
4,C#CCOc1ccc2ncnc(N3CCC(NC(=O)CCl)CC3)c2c1,64.9% [8.25 µM]
5,COc1cccc(NC(=O)c2sc3nc(C)c(C(C)=O)cc3c2N)c1,38.7%
6,C/C1=C\CC[C@@]2(C)O[C@H]2[C@H]2OC(=O)C(CN3CCN(CC4C(=O)O[C@H]5[C@H]4CC/C(C)=C/CC[C@@]4(C)O[C@@H]54)CC3)[C@@H]2CC1 (stereo not given in full),104%
7,Cc1cc(N2CCCCCC2)nc(NC2CCCC(Nc3ccnc4cc(Cl)ccc34)C2)n1 (stereo not given),-82.9% (active)
8,Cc1ccc(NC(=O)C2CCC(CN3CCN(C)CC3)CC2)cc1Nc1nccc(-c2cccnc2)n1 (stereo not given),100%
9,O=C1c2cc3c(cc2-c2c1c1ccc(Cl)cc1c(=O)n2CCCN1CCOCC1)OCO3,63.3%
10,COc1ccc(-c2nnc(SCC(=O)c3ccc(Cl)cc3)o2)cc1,96%
11,CN(C)CCN1C(=O)c2cccc3c(N)ccc(c23)C1=O,13.5%
12,Cc1ccc(C2Oc3ccccc3C3CC(c4cccs4)=NN32)cc1 (stereo not given),109%
13,COc1cccc(-c2nn(C(C)(C)C)cc2-c2ccnc(NCCCNS(=O)(=O)c3cccc4ccccc34)c2)c1,103%
14,Nc1n[nH]c2cc(F)c([C@@H]3Nc4ccc5[nH]ncc5c4[C@H]4C5CCC(C5)[C@@H]34)cc12 (stereo not given in full),3.7% (active)
15,CCn1c(O)c(/C=N/NC(=O)C(C)c2ccc(CC(C)C)cc2)sc1=S (stereo not given),10.1%
16,Oc1ccccc1-c1nnc(CNc2ccc(Cl)cc2)o1,39.7%
17,Cc1cc(C)nc(SC2=C(Nc3ccc(C)c(Cl)c3)C(=O)N(Cc3ccccc3)C2=O)n1,46% [30 µM]
18,COc1ccc(C(=O)c2sc3nc4c(c(-c5cccnc5)c3c2N)CCCC4)cc1OC,74.3%
19,CC(=O)NCC1c2c(n(C)c3c(Cl)c(Cl)ccc23)C(=O)NC1(C)C (stereo not given),108%
20,COc1ccc(C2C(C#N)=C(N)Oc3n[nH]c(-c4cccs4)c32)cc1I (stereo not given),98.4%

row,Compound,growth
1,O=[N+]([O-])c1ccc2c(c1)Cc1cc(F)ccc1-2,95.6%
2,COc1cccc(C2=NN3C(C2)c2cc(Br)cc(OC)c2OC32CCN(Cc3ccccc3)CC2)c1 (stereo not given),108%
3,O=C1c2cc3c(cc2-c2c1c1ccc(F)cc1c(=O)n2CCCNCCO)OCO3,-74.3% (active)
4,Nc1n[nH]c2ccc([C@@H]3Nc4cc5c(cc4[C@H]4C6CCC(C6)[C@@H]34)C(=O)NC5)cc12 (stereo not given in full),12%
5,C=C1c2nc3ccccc3n2C=C(c2ccc(Cl)cc2)N1Cc1ccc(OC)cc1,88.8%
6,O=C(Cn1cccc(Nc2ccccc2)c1=O)Nc1ccccc1,106%
7,O=C(N/N=C/c1c[nH]c2ccccc12)c1cc(-c2ccccc2)on1,102%
8,CN1CCN(c2nc(NCCCNc3ccnc4cc(Cl)ccc34)c3ccccc3n2)CC1,6.44% (active)
9,COc1cc(C=Nc2oc(-c3ccccc3)c(-c3ccccc3)c2C#N)cc(CN2CCCCC2)c1O,102%
10,O=C1/C(=C/c2ccccc2O)N=C2SCCCN12,103%
11,C=C(C)C(=O)Nc1ccc(NC(C)C)cc1,114%
12,O=C1c2ccccc2C(=O)c2c1ccc1[nH]c(-c3cccs3)nc21,107%
13,COc1cc(/C=C/C(=O)Nc2cccnc2Nc2ccc(F)cc2)cc(OC)c1OC,91.2%
14,COc1ccc(-c2cc(=O)c3c(OC)c4ccoc4cc3o2)cc1,82.1%
15,O=C1NC(=O)C(c2ccc(Cl)cc2Cl)N1 (stereo not given),106%
16,COc1ccc(O)c(N=Nc2nccs2)c1,79.7%
17,Oc1ccc(N=Cc2ccccc2O)cc1,99%
18,CC(=O)c1nc2ccccc2n1CC(=O)c1cccc(Cl)c1,94%
19,Clc1ccc2c(NCCNc3nc(N4CCCCC4)nc4ccccc34)ccnc2c1,-28% (active)
20,CCNC(=O)Oc1ccc(/C(=C(\C)c2ccc(Cl)cc2)c2ccc(OCCN(CC)CC)cc2)cc1,-23.2% (active)

# Source: PubChem BioAssay (NCI)
